# About 1,600 (39%) of roughly 4,100 compounds were called active. Inconclusive results (about 25%) are left out. The call rests on the fitted dose curve; in most records, active means well fitted inhibition curve with a large enough effect; inconclusive means small, poorly fitted or top-dose-only effect; inactive means no such curve, though single readings can be large or run the other way. This is one part of the list.
# Test: qHTS Validation assay for Inhibitors of Plasmodium falciparum Dd2 growth in vitro; further: nearly all actives have a fitted effect of over 70% in size
# Settings: P. falciparum Dd2 in RBCs, SYBR Green growth, 72 h; series mostly up to 28.7 µM; activity change, negative = inhibition: at the top concentration
# Outline: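 P. falciparum Dd2-infected red blood cells (2.5% hematocrit, 0.3% parasitemia) grown 72 h at 37 °C under 5% O2 with compounds in a titration, 29 uM to 0.5 nM final. Growth read as SYBR Green-1 fluorescence after ~16 h lysis; artesunate 300 nM as positive control.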
# On the % scale 0 is the no-effect control and ±100 the full control effect; potency means the concentration at half of the fitted maximal effect.
Compound,Potency,"activity change, negative = inhibition"
Oc1cc(NCc2ccccc2)cc2cccnc12,2.99 µM (active),
CCCc1noc(-c2ccn3c(CNC(=O)c4ccc(OC)cc4)nnc3c2)n1,,-13.4% (inactive)
COc1ccc(C(CCN2CCCCC2)c2c(O)cc(OC)cc2OC)cc1 (configuration not stated),1.33 µM (active),
Cc1cccnc1CNC[C@H]1O[C@@H]2C[C@@H](CC(=O)N3CCOCC3)O[C@@H]2[C@@H]1O,,0% [at 43.1 µM] (inactive)
CNC(=O)c1cnc2c(c1)N(C(=O)Cc1ccc(C(C)C)cc1)CCC2,,23.4% [at 43.1 µM] (inactive)
CC1CCCCN1Cc1c(O)ccc2c(=O)c(-c3nc4ccccc4s3)c(N)oc12 (configuration not stated),1.06 µM (active),
COc1cccc(NC(=O)c2ccc(-c3nnc4ccc(NC(=O)C5CCC5)cn34)cc2)c1,3.76 µM (active),
CCC(=O)C1=C(c2cccc([N+](=O)[O-])c2)N(C(=O)CC)n2c(nnc2C2CCCCC2)S1,1.88 µM (active),
O=C1CC2CCCC(C1)N2C(=O)c1ccc(C(F)(F)F)cc1,,35.6% [at 43.1 µM] (inactive)
Cc1oc2ccc(O)c(CN3CCN(Cc4ccccc4)CC3)c2c1C(=O)Nc1cccc(Cl)c1C,0.596 µM (active),
COc1ccc(N(CC(=O)NCc2ccncc2)S(=O)(=O)c2ccc(C)c([N+](=O)[O-])c2)cc1,,24.8% (inactive)
CCc1cccc(OC2CN(C(=O)C3CCCN(CC(N)=O)C3)C2)c1 (configuration not stated),,47.6% (inactive)
O=C(Nc1ccc([C@@H](O)[C@H]2COCC(=O)N2Cc2ccccc2F)cc1)c1ccccc1,,3.31% [at 43.1 µM] (inactive)
COc1ccc(C)cc1-n1c(-c2ccc(Cl)cc2)cc2c1CC(C)(C)CC2=O,2.99 µM (active),
CCN1CCN(C(=O)c2ccc3c(c2)N(Cc2ccc(Cl)cc2)C(=O)c2ccccc2S3=O)CC1 (configuration not stated),0.668 µM (active),
CNC(=O)N1CCC(Cc2nncn2C(C)C)C1 (configuration not stated),,21.1% (inactive)
COc1ccc(-c2cc(-c3cccc(NC(C)=O)c3)cn3cncc23)cn1,21.7 µM (active),
FC(F)(F)c1cnc(N2CCCN(C(=S)Nc3ccccc3)CC2)c(Cl)c1,4.73 µM (active),
Cc1ccc(-c2cc(C(F)F)n3ncc(C(=O)N4CCCCC4c4cccnc4)c3n2)cc1 (configuration not stated),2.37 µM (active),
COC(=O)[C@@H]1Cc2ncn(C(C)C)c2CN1S(=O)(=O)c1cccc(C(F)(F)F)c1,,37.8% [at 43.1 µM] (inactive)
CC(=O)Nc1ccc(CN2C(=O)OC3(CCN(C(=O)C4CCC4)CC3)C2(C)c2ccccc2)cc1 (configuration not stated),,-21.2% (inactive)
CCN(c1ccccc1)S(=O)(=O)c1c(-c2ccc(C)cc2)csc1C(=O)OC,,-3.17% (inactive)
Cc1cc(C)c(S(=O)(=O)n2ccc(-c3ccc(OCCN(C)c4ccccn4)cc3)n2)c(C)c1,7.5 µM (active),
CCS(=O)(=O)c1ccc2oc(Nc3cc(C)cc(C)c3)nc2c1,,-17.2% (inactive)
CC1(C)C[C@H](NCc2ccc(CO)o2)[C@@]2(CCC(=O)NCCN3CCOCC3)CC[C@](C)(O)C[C@@H]12,,4.43% (inactive)

Compound,Potency,"activity change, negative = inhibition"
Cc1cc(Nc2ccc(C(C)C)cc2)n2ncnc2n1,4.22 µM (active),
COc1ccc(CN2CCCCCNC(=O)CC2c2ccccc2)cc1Cn1ccnc1 (configuration not stated),9.44 µM (active),
CCc1nnc(NC(=O)c2cc(Cl)ccn2)s1,,197% (inactive)
O=C1NC2(CN(Cc3ccc(F)cc3)C2)Oc2ccccc21,,-14.2% [at 43.1 µM] (inactive)
COCCNc1cc(N2CCN(C3CCCCC3)CC2)c2noc3c2c1C(=O)c1ccccc1-3,15 µM (active),
COc1ccc(O)c(-c2cc(-c3cccs3)[nH]n2)c1,,312% (inactive)
COc1cc(C#Cc2c(-c3cncn3C)n(C)c3ccc(-c4ccc5[nH]ccc5c4)cc23)cc(OC)c1,2.37 µM (active),
Nc1nc(-c2ccccn2)nc(N)c1Cc1ccc(Cl)cc1Cl,7.5 µM (active),
Cc1nc2c(c(-c3ccc(O)cc3)n1)CN(C(=O)c1cccc(Cl)c1)CC2,,1.23% (inactive)
COCc1nc2nc(-c3ccccc3)c(Nc3ccc(F)cc3)cc2n1C,,-2.2% [at 43.1 µM] (inactive)
CCCC(=O)N1CCn2c(nnc2[C@@H]2C[C@@H](O)CN2Cc2ccccc2)C1,,17.5% (inactive)
O=C(Nc1ccc(Nc2ccncc2)cc1)c1ccc(Nc2ccnc3ccc([N+](=O)[O-])cc23)cc1,0.75 µM (active),
O=C(Cn1cccc1-c1nc(-c2ccc(F)cc2)no1)NCCc1ccccc1,,0.293% (inactive)
CCN(CC)CCNC(=O)c1cn(CC)c2ccc(S(=O)(=O)N3CCOCC3)cc2c1=O,,29.7% (inactive)
CCNc1nc2c(c(=O)n(C)c(=O)n2C)n1Cc1ccc(F)cc1,,-8.15% (inactive)
COc1cc2nc(NCCc3cccc(C)c3)n3nc(-c4ccccc4)nc3c2cc1OC,0.842 µM (active),
COc1ccc(-c2cc(C[C@@H]3CC[C@H](O)[C@@H](CNCc4ccccc4OC)O3)no2)cc1,3.44 µM (active),
O=S(=O)(Nc1cc2nc3ccccc3nc2n1Cc1ccccc1)c1ccc(Cl)cc1,1.19 µM (active),
CC(C)N1CCC(NC(=O)NC2CCCCC2)CC1,,42.7% (inactive)
COc1cc2c(cc1OC)[C@H](C)N(C(=O)COc1ccccc1)CC2,,-6.38% (inactive)
CC(C)OCc1cc(CN2CCN(c3cccc(C(F)(F)F)c3)CC2)c(O)c2ncccc12,6.68 µM (active),
O=C(c1ccc(C(F)(F)F)cc1)N1CCc2nc(C3CC3)nc(-c3ccc(Cl)cc3)c2CC1,13.3 µM (active),
COc1cc(Cn2nnc3ccccc32)cc(Br)c1O,,33% (inactive)
CCOC(=O)CC(=O)CSc1ccc2nnc(-c3ccccc3)n2n1,,-4.34% (inactive)
O=C(NC[C@H]1O[C@H](Cc2cc(CN3CCNCC3)on2)CC[C@@H]1O)c1ccccc1F,,88% (inactive)

Compound,Potency,"activity change, negative = inhibition"
O=S(=O)(c1ccc(F)cc1)N1CCN(C(=S)NC2CC2)CC1,3.35 µM (active),
O=c1cc(N2CCOCC2)oc2c(N3CCN(c4ccccn4)CC3)nccc12,,-7.02% [at 43.1 µM] (inactive)
CCCn1c2c(c(=N)c3c1CCC3)CCCC2,10.6 µM (active),
CCOC(=O)c1cccc(NC(=O)CSc2cc(=O)n(C)c3ccccc23)c1,,9.12% (inactive)
CCCCn1c(=N)c(C(=O)NC2CCCCC2)cc2c(=O)n3cccc(C)c3nc21,1.5 µM (active),
O=C(Cc1cccs1)NC1CCN(c2cc(C(F)(F)F)ncn2)CC1,,10% (inactive)
CCOc1ccc(-c2cc3nc(C4CCN(C(=O)OC(C)(C)C)CC4)c(C(=O)Nc4ccc(C(=O)OC)cc4)cn3n2)cc1,4.73 µM (active),
Cc1nccn1CC(O)Cn1c2ccccc2c2ccccc21 (configuration not stated),8.41 µM (active),
CCN(CC)CCN1C(=O)c2ccccc2NC1c1ccc(C)cc1 (configuration not stated),2.99 µM (active),
O=C1NC(=NC2CCCCC2)C2(CCN(Cc3ccccc3)C2)N1c1cc(F)cc(F)c1 (configuration not stated),4.22 µM (active),
CCOCc1cnc(C)nc1NCC(=O)c1c(C)[nH]c2cc(C)ccc12,4.22 µM (active),
O=c1c(-c2ccccc2)n[nH]c2ccccc12,,35% (inactive)
CCN(CC)C(=O)N1CCCCC1c1noc(COc2ccc(F)cc2)n1 (configuration not stated),,6.79% (inactive)
CCOC(=O)c1c(C)oc2c1C(=O)c1ccccc1C2=O,0.422 µM (active),
COc1ccc(-c2cc3c(=O)n(CCNC(=O)c4ccc(OC)cc4OC)ccn3n2)cc1,,-17.1% (inactive)
CCOc1ccc(C(=O)Nc2cccc(-c3nnc4n3CCCC4)c2)cc1,,-14.3% (inactive)
COc1ccc(-c2ccc3ncc(Nc4ccncc4)n3n2)cc1OC,4.85 µM (active),
COc1ccc(-c2nnc([C@H]3CCN(c4ncccn4)C3)o2)cc1,,7.2% [at 43.1 µM] (inactive)
Cc1ccc(O)c(CN2CCCC(c3nc(CC(C)C)no3)C2)c1 (configuration not stated),9.44 µM (active),
Fc1ccc(-c2csc3ncnc(Cl)c23)cc1,3.35 µM (active),
COCCNC(=O)[C@@H]1C[C@@H](O)CN1C1CCN(C(=O)Cc2ccccc2)CC1,,0.0678% (inactive)
Cc1ccc(C(=O)N2CCC3(CC2)N(c2ccccc2)C(=O)CS3(=O)=O)c(C)c1,,18.7% (inactive)
Cc1nc2c(c(N3CCCC(COc4cccc(F)c4)C3)n1)CCNCC2 (configuration not stated),8.41 µM (active),
Cc1ccccc1C(=O)N1CCCCC12Cc1ccccc1NC2=O (configuration not stated),,40.8% [at 43.1 µM] (inactive)
COc1ccc(-n2nc(C3CCCN(C(=O)Nc4ccccc4)C3)[nH]c2=O)cc1 (configuration not stated),,0% (inactive)

Compound,Potency,"activity change, negative = inhibition"
Cc1ccc(CNC(=O)N2CCCCCNC(=O)CC2c2ccccc2)cc1 (configuration not stated),,0% (inactive)
COc1ccc(CCN2CC(C(=O)N3CCC(CO)CC3)CCC2=O)cc1 (configuration not stated),,0% (inactive)
COc1ccc(CCN2CCC(Nc3nc4ccccc4n3Cc3ccc(F)cc3)CC2)cc1,2.37 µM (active),
Cc1cccnc1NC(=O)COc1ccc2oc3c(c2c1)CCCC3,,26% (inactive)
COc1ccc2c(c1)CCN=C2C[C@H]1CN(C(=O)NC(C)C)CC[C@H]1CC(=O)O,,40.3% [at 43.1 µM] (inactive)
CC(=O)Nc1ccc(CN2CC(N(C)c3ccccc3C)C2)cc1,12.2 µM (active),
COc1ccc(-c2cn(CCc3c[nH]c4ccccc34)nn2)cc1,,15% (inactive)
COc1ccccc1Nc1c2c(nc3ccc(NC(=O)/C=C/c4cccc(OC)c4OC)cc13)CCCC2,5.96 µM (active),
Cc1cc(C)c(S(=O)(=O)Nc2cc(Cl)c3oc4c(c3c2)C(=O)CCC4)cc1C,,0.504% (inactive)
COc1cc(=O)n2c(c1C(=O)Nc1ccc(N(C)C)cc1)CCCC2,10.6 µM (active),
COc1ccccc1N1CCN(C(c2cc3ccc(C)cc3[nH]c2=O)c2nnnn2C2CCCC2)CC1 (configuration not stated),7.5 µM (active),
CCCCC(O)(c1ccc(F)cc1)C(CN1CCOCC1)c1ccc(Cl)cc1 (configuration not stated),5.96 µM (active),
Cc1nc2ccc(C(=O)NCc3cc4n(n3)CCN(C(=O)N(C)C)C4)cc2o1,,52.8% (inactive)
CCc1nc(NC(=O)C2c3ccccc3C(=O)N(CCOC)C23CCCC3)sc1C (configuration not stated),5.96 µM (active),
Cc1ccc(CN2CCc3oc(C)c(C(=O)N(C)CC(=O)N4CCCC4)c3C2)cc1,,-21.8% (inactive)
Cc1ccc(-c2noc(-c3ccc(N4CCCC4)c([N+](=O)[O-])c3)n2)cc1,,-4.43% (inactive)
CCCc1noc(-c2cccn3c(CNC(=O)c4ccc(OC)cc4C)nnc23)n1,,5.42% (inactive)
CCc1ccc(Oc2c(C(F)(F)F)oc3c(CN4CCN(CC)CC4)c(O)ccc3c2=O)cc1,0.376 µM (active),
COc1cccc(CNC(=O)[C@@H]2C[C@@H](O)CN2C2CCN(C(=O)c3ccc(OC)c(F)c3)CC2)c1,,0.134% (inactive)
CC(C)(C)C1CCc2[nH]c3ccccc3c(=O)c2C1 (configuration not stated),1.88 µM (active),
CC(C)OCCCNc1sc(S(=O)(=O)c2ccccc2)nc1S(=O)(=O)c1ccc(Cl)cc1,0.266 µM (active),
COc1cccc(NC(=O)CN(C)C(=O)c2ccc(-c3cccc(C(F)(F)F)c3)o2)c1,0.596 µM (active),
